Laboratory results from PubChem BioAssay AID1159580 (chemical genetic matrix, 2015).
“And” between values parts separate entries of the source, which are not always exact repeats. Identical values can stand only once. About 2,000 (36%) of roughly 5,500 compounds were called active. Roughly 18% stayed inconclusive and do not appear here. Rule as the data show it: active = normalized growth mostly below about 0.91 (no sharp cut-off); inconclusive = no clear call, values can overlap the other calls; inactive = mostly above about 0.92. The list shows a part of the results. Some compounds were tested as several samples or in several runs, with calls that do not always agree.

Assay: chemical genetic growth profiling, strain panel (AID 1159580);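 also: tested at 20 µM; growth read once vehicle control cultures reached saturation at 30 °C; 1 = growth at the plate median or of vehicle wells; lower values mean less growth of the strain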
Settings: S. cerevisiae deletion strains, growth OD

Measured: normalized growth

CSc1ccc2c(c1)N(CCC1CCCCN1C)c1ccccc1S2 (stereo not given)
0.0681 (active) and 0.997 (inactive): locus YJL095W, strain BCK1, stronger effect = lower value
0.194 (active) and 1.01 (inactive): locus YGR078C, strain PAC10, stronger effect = lower value
active: locus YAL013W, strain DEP1, stronger effect = lower value 0.161 and 0.864 | locus YAL026C, strain drs2, stronger effect = lower value 0.23 | locus YBR009C, strain hhf1, stronger effect = lower value 0.877 | locus YBR021W, strain FUR4, stronger effect = lower value 0.195 | locus YBR229C, strain ROT2, stronger effect = lower value 0.451 | locus YBR279W, strain paf1, stronger effect = lower value 0.924 | locus YCL029C, strain bik1, stronger effect = lower value 0.169 | locus YDL035C, strain GPR1, stronger effect = lower value 0.0738 | locus YDL074C, strain BRE1, stronger effect = lower value 0.0864 | locus YDL101C, strain DUN1, stronger effect = lower value 0.0947 | locus YDL134C, strain PPH21, stronger effect = lower value 0.0681 | locus YDL192W, strain arf1, stronger effect = lower value 0.0652 | locus YDR069C, strain doa4, stronger effect = lower value 0.891 | locus YDR101C, strain arx1, stronger effect = lower value 0.419 | locus YDR137W, strain rgp1, stronger effect = lower value 1.35 [resistant] | locus YDR162C, strain NBP2, stronger effect = lower value 0.0524 | locus YDR195W, strain ref2 1.37 [resistant] | locus YDR318W, strain mcm21, stronger effect = lower value 0.116 | locus YDR388W, stronger effect = lower value 0.0641 | locus YDR502C, strain sam2, stronger effect = lower value 0.123 | locus YEL061C, strain CIN8, stronger effect = lower value 0.196 | locus YER015W, strain faa2, stronger effect = lower value 0.842 | locus YER155C, strain BEM2, stronger effect = lower value 0.789 | locus YER167W, strain BCK2, stronger effect = lower value 0.118 | locus YFR010W, strain ubp6, stronger effect = lower value 0.781 | locus YGL086W, strain mad1, stronger effect = lower value 0.0828 | locus YGL248W, strain PDE1, stronger effect = lower value 0.0643 | locus YGR135W, strain pre9, stronger effect = lower value 0.189 | locus YGR229C, strain SMI1, stronger effect = lower value 0.06 | locus YGR252W, strain gcn5, stronger effect = lower value 0.161 | locus YHR027C, strain rpn1, stronger effect = lower value 0.844 | locus YHR079C, strain IRE1 (second series), stronger effect = lower value 0.374 | locus YHR094C, strain hxt1, stronger effect = lower value 0.304 | locus YHR129C, strain ARP1, stronger effect = lower value 0.0924 | locus YHR200W, strain rpn10, stronger effect = lower value 0.26 | locus YIL066C, strain RNR3, stronger effect = lower value 0.0646 | locus YIL073C, strain SPO22, stronger effect = lower value 0.0996 | locus YIR030C, strain dcg1, stronger effect = lower value 0.227 | locus YJL095W, strain BCK1 (second series), stronger effect = lower value 0.894 | locus YJL134W, strain LCB3, stronger effect = lower value 0.9 | locus YJL168C, strain set2, stronger effect = lower value 0.098 | locus YJL187C, strain SWE1 (second series), stronger effect = lower value 0.0709 | locus YJR043C, strain POL32, stronger effect = lower value 0.0862
0.0522 (active) and 0.997 (inactive): locus YHR030C, strain SLT2, stronger effect = lower value
inactive: locus YAL021C, strain ccr4, stronger effect = lower value 0.939 | locus YAL030W, strain snc1, stronger effect = lower value 0.985 | locus YAL040C, strain CLN3, stronger effect = lower value 1.07 | locus YBL061C, strain skt5, stronger effect = lower value 0.963 | locus YBR023C, strain chs3, stronger effect = lower value 0.923 | locus YBR171W, strain sec66, stronger effect = lower value 1.03 | locus YBR231C, strain swc5, stronger effect = lower value 0.94 | locus YCL011C, strain gbp2, stronger effect = lower value 0.94 | locus YCL016C, strain dcc1, stronger effect = lower value 0.951 | locus YCL061C, strain MRC1 (second series), stronger effect = lower value 0.991 | locus YCL069W, strain vba3, stronger effect = lower value 1.01 | locus YCR088W, strain abp1, stronger effect = lower value 1.01 | locus YDL005C, strain med2, stronger effect = lower value 1.05 | locus YDL040C, strain nat1, stronger effect = lower value 1.01 | locus YDL185W, strain tfp1, stronger effect = lower value 1.01 | locus YDR001C, strain nth1, stronger effect = lower value 1.02 | locus YDR150W, strain NUM1, stronger effect = lower value 0.972 | locus YDR159W, strain sac3, stronger effect = lower value 0.977 | locus YDR297W, strain sur2, stronger effect = lower value 0.962 | locus YDR334W, strain swr1, stronger effect = lower value 1.04 | locus YDR335W, strain msn5, stronger effect = lower value 0.967 | locus YDR363W, strain ESC2, stronger effect = lower value 0.894 | locus YDR392W, strain spt3, stronger effect = lower value 1.12 | locus YEL003W, strain gim4, stronger effect = lower value 0.971 | locus YEL037C, strain rad23, stronger effect = lower value 1.01 | locus YEL061C, strain CIN8 (second series), stronger effect = lower value 1.02 | locus YER002W, strain NOP16, stronger effect = lower value 1.01 | locus YER016W, strain bim1, stronger effect = lower value 0.992 | locus YER110C, stronger effect = lower value 0.916 | locus YER111C, strain swi4, stronger effect = lower value 1.01 | locus YER155C, strain BEM2 (second series), stronger effect = lower value 1.05 | locus YGL078C, strain dbp3, stronger effect = lower value 1.01 | locus YGL167C, strain pmr1, stronger effect = lower value 1.01 | locus YGL173C, strain kem1, stronger effect = lower value 0.966 | locus YGL227W, strain vid30, stronger effect = lower value 1.04 | locus YGL240W, strain doc1, stronger effect = lower value 0.955 | locus YGL253W, strain hxk2, stronger effect = lower value 0.948 | locus YHR013C, strain ard1, stronger effect = lower value 1.01 | locus YHR079C, strain IRE1, stronger effect = lower value 0.979 | locus YHR142W, strain chs7, stronger effect = lower value 0.962 | locus YIL125W, strain kgd1, stronger effect = lower value 1.01 | locus YJL092W, strain hpr5, stronger effect = lower value 0.994 | locus YJL115W, strain asf1, stronger effect = lower value 1.01 | locus YJL129C, strain trk1, stronger effect = lower value 1.07 | locus YJL154C, strain vps35, stronger effect = lower value 1.03 | locus YJL164C, strain tpk1, stronger effect = lower value 0.977 | locus YJL166W, strain qcr8, stronger effect = lower value 0.97 | locus YJL187C, strain SWE1, stronger effect = lower value 0.939 | locus YJR066W, strain TOR1, stronger effect = lower value 0.937
